The text below walks through data of PubChem BioAssay.

Experiment [1] in a line: growth inhibition of DIPG glioma cells, dose response, cell-based, SU-DIPG-XVII, MIPE5.0, CellTiter-Glo, qHTS (AID 1347060).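 As to AC50: cells exposed to compound for 48 hours before viability readout.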 Conditions: SU-DIPG-XVII viability, CellTiter-Glo ATP luminescence. For orientation: In ATP-based viability assays light output follows the ATP content of the culture.
Experiment [2] is described as follows: growth inhibition of DIPG glioma cells, dose response, cell-based, SU-DIPG-XIII, MIPE5.0, CellTiter-Glo, qHTS (AID 1347064; cut-off not given, nearly all actives have AC50 up to about 23 µM;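 as to AC50: cells exposed to compound for 48 hours before the viability read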). Conditions: SU-DIPG-XIII viability, CellTiter-Glo ATP luminescence.
Experiment [3] can be described thus: viability loss in pontine glioma line – cell-based, SU-DIPG-XXV, MIPE5.0, CellTiter-Glo, qHTS, dose response (AID 1347065).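 Also: cells exposed to compound for 48 hours before ATP readout.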 Conditions: CellTiter-Glo ATP luminescence.
The nature of experiment [4]: JHH-DIPG-1 glioma cell viability, MIPE5.0 library, CellTiter-Glo luminescence, qHTS (AID 1347067).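 Also: cells exposed to compound for 48 hours before readout.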 The following applies: JHH-DIPG-1 glioma viability, CellTiter-Glo ATP luminescence.
Experiment [5] in a line: SU-DIPG-XXV glioma cell viability, MIPE5.0 library, qHTS (AID 1347068; cut-off not given, nearly all actives have IC50 up to about 30 µM;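 as to IC50: cells exposed to compound for 48 hours before viability readout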).

Usually AC50 stands for the concentration at which the activity in the assay is half-maximal. The term IC50 denotes the concentration needed to halve the response being measured.

Each structure is given as a SMILES string. Inconclusive results are not listed. The source made the active and inactive calls. Unless noted, the limit is not given here; nearly all actives have AC50 up to about 26 µM.

For the compound `Cc1cc2cc(Oc3ccnc(Nc4cccc(CS(=O)(=O)NCCN(C)C)c4)n3)ccc2[nH]1`, the AC50 was 4680 nM (active) in experiment [1], 8330 nM (active) in experiment [2], 5900 nM (active) in experiment [3] and 20900 nM (active) in experiment [4]. In experiment [5], the IC50 is 18600 nM (active).

As to `C[C@@H](Oc1cc(C(=O)Nc2ccc(C(=O)N3CCN(C)CC3)cc2)nnc1N)c1c(Cl)ccc(F)c1Cl`, the half-maximal activity concentration (AC50) in experiment [1] is 118 nM (active); in experiment [2], 417 nM (active); in experiment [3] it was 742 nM (active); in experiment [4], 16600 nM (active). Further, in experiment [5], the IC50 is 7420 nM (active).

With `FC(F)(F)c1ccc(Nc2nc(-c3c(C(F)(F)F)nc4ccccn34)cs2)cc1`, the AC50 in experiment [1] is 372 nM (active); in experiment [2], 14800 nM (active); in experiment [3], 372 nM (active); in experiment [4] it was 1860 nM (active). For the same compound, the IC50 in experiment [5] is 3320 nM (active).

On to `COc1cc(OC)c(/C=C/S(=O)(=O)Cc2ccc(OC)c(OP(=O)(O)O)c2)c(OC)c1`, for which the AC50 in experiment [1] was 41.7 nM (active); in experiment [2] it was 41.7 nM (active); in experiment [3], 74.2 nM (active); in experiment [4], 59 nM (active). For the same compound, the IC50 in experiment [5] was 74.2 nM (active).

As to `CC[C@]12C=CCN3CC[C@@]4(c5cc([C@@]6(C(=O)OC)CC7C[C@@H](C(C)(F)F)CN(Cc8c6[nH]c6ccccc86)C7)c(OC)cc5N(C)[C@H]4[C@@](O)(C(=O)OC)[C@@H]1OC(C)=O)[C@@H]32` (stereo not given in full), the AC50 in experiment [1] is 148 nM (active); in experiment [2] it was 1050 nM (active); in experiment [3], 132 nM (active); in experiment [4] it was 235 nM (active). For the same compound, the half-maximal inhibitory concentration (IC50) in experiment [5] is 742 nM (active).

On to `O=S(=O)(Nc1ccc(-c2cccnc2)c2cccnc12)c1cccc(C(F)(F)F)c1`, for which the half-maximal activity concentration (AC50) in experiment [1] is 11800 nM (active); in experiment [2], 16600 nM (active); in experiment [3], 14800 nM (active); in experiment [4], 7420 nM (active). Further, the result in experiment [5] was inactive.

With `O=C1CC[C@H](N2Cc3c(OCc4ccc(CN5CCOCC5)cc4)cccc3C2=O)C(=O)N1`, the outcome in experiment [1], in experiment [2], in experiment [3], in experiment [4] and in experiment [5] was inactive.

On to `Cc1cc(Oc2ccc3nc(COc4ccc(CC5SC(=O)NC5=O)cc4)n(C)c3c2)cc(C)c1N` (stereo not given), for which the result in experiment [1], in experiment [2], in experiment [3], in experiment [4] and in experiment [5] was inactive.

On to `Cc1c(-c2c(-c3ccc(F)o3)sc3ncnc(O[C@@H](Cc4ccccc4OCc4ccnn4CC(F)(F)F)C(=O)O)c23)ccc(OCCN2CCN(C)CC2)c1Cl`, for which the concentration at half-maximal activity (AC50) in experiment [1] was 295 nM (active); in experiment [2] it was 6610 nM (active); in experiment [3], 132 nM (active); in experiment [4], 3320 nM (active). In experiment [5], the half-maximal inhibitory concentration (IC50) is 1320 nM (active).

For the compound `Cc1cc(O)cc2c1[C@]1(C)CC[C@H]3C(C)(C)CCC[C@]3(C)[C@H]1C2`, the result in experiment [1], in experiment [2], in experiment [3], in experiment [4] and in experiment [5] was inactive.

In the case of `CCc1cc(C(N)=O)ccc1-n1nc(C(C)C)c2c(-n3cnc(-c4cnn(C)c4)c3)ccnc21`, the concentration at half-maximal activity (AC50) in experiment [1] is 1860 nM (active); in experiment [2], 3720 nM (active); in experiment [3], 1860 nM (active); in experiment [4], 3320 nM (active). Besides, the IC50 in experiment [5] is 3320 nM (active).

As to `O=C(O)CC(C(=O)O)n1c(O)c(C2=c3cc(Br)ccc3=NC2=O)sc1=S` (stereo not given), the call in experiment [1], in experiment [2], in experiment [3], in experiment [4] and in experiment [5] was inactive.

As for `COCCOc1cnc2ccn([C@H](C)c3nnc4c(F)cc(-c5cnn(C)c5)cn34)c(=O)c2c1`, the call in experiment [1], in experiment [2], in experiment [3], in experiment [4] and in experiment [5] was inactive.

Regarding `C[C@@H]1CC(=O)Nc2cccc(-c3cnn(C(C)(C)C)c3)c2N1`, the call in experiment [1], in experiment [2], in experiment [3], in experiment [4] and in experiment [5] was inactive.

Regarding `Cc1ccc(S(=O)(=O)Nc2cc(-c3ccc(C#N)s3)ccc2C)cc1`, the AC50 in experiment [1] was 46.8 nM (active); in experiment [2] it was 52.5 nM (active); in experiment [3], 33.2 nM (active); in experiment [4], 59 nM (active). Besides, the half-inhibitory concentration (IC50) in experiment [5] was 66.1 nM (active).

As to `CNCCn1c(=O)c2cc(OC)c(OC)cc2c2cnc3cc4c(cc3c21)OCO4`, the half-maximal activity concentration (AC50) in experiment [1] was 21.5 nM (active); in experiment [2] it was 1710 nM (active); in experiment [3], 1520 nM (active); in experiment [4] it was 481 nM (active). Moreover, the compound was called inactive in experiment [5].

Take `COc1cc2c(cc1O)CCN[C@]21CS[C@@H]2c3c(OC(C)=O)c(C)c4c(c3[C@H](COC1=O)N1[C@@H]2[C@H]2c3c(cc(C)c(OC)c3O)C[C@@H]([C@@H]1O)N2C)OCO4`: the concentration at half-maximal activity (AC50) in experiment [1] is 0.382 nM (active); in experiment [2], 1.35 nM (active); in experiment [3], 1.52 nM (active); in experiment [4], 0.679 nM (active). Moreover, in experiment [5], the concentration for half-maximal inhibition (IC50) is 24.1 nM (active).

Turning to `N#Cc1ccnc(N2C(=O)CC[C@H]2C(=O)N(c2cncc(F)c2)C(C(=O)NC2CC(F)(F)C2)c2ccccc2Cl)c1` (stereo not given in full), the outcome in experiment [1], in experiment [2], in experiment [3], in experiment [4] and in experiment [5] was inactive.

For the compound `CC(C)N(CCCNC(=O)Nc1ccc(C(C)(C)C)cc1)C[C@H]1O[C@@H](n2ccc3c(N)ncnc32)[C@H](O)[C@@H]1O`, the result in experiment [1], in experiment [2], in experiment [3], in experiment [4] and in experiment [5] was inactive.

Consider `CC(=O)c1ccc2c(c1)c1cc(C(C)=O)ccc1n2CCNC(C)C`, for which the concentration at half-maximal activity (AC50) in experiment [1] was 2950 nM (active); in experiment [2], 4680 nM (active); in experiment [3], 3320 nM (active); in experiment [4], 2630 nM (active). Further, in experiment [5], the IC50 was 5900 nM (active).

Consider `O=C(COCC(=O)N1CCN(C(c2ccccc2)c2ccccc2)CC1)Nc1ccc(Cl)cc1C(=O)O`, for which the compound was called inactive in experiment [1], in experiment [2], in experiment [3], in experiment [4] and in experiment [5].

Consider `C[C@@H]1COCCN1c1cc(=O)n2c(n1)N(Cc1cncc(Cl)c1)[C@H](C(F)(F)F)CC2`, for which the result in experiment [1], in experiment [2], in experiment [3], in experiment [4] and in experiment [5] was inactive.
